A selection: hits, their analogues and other compounds. The true share with any hit is near 5.9%.
RORgamma inh – blocks mouse ROR gamma transcriptional activity; P51450; 310,000 tested, 5.4% active; AID 2551; Potency, µM (series often up to 53.6 µM), for inactives: top-dose activity change, negative = inhibition, hits mostly inhibitors; Drosophila S2 Gal4-RORgamma UAS-luciferase reporter, 20 h; note: % is set by controls: 0 for no effect and ±100 for the full control effect; nearly all actives have a fitted effect of over 60% in size
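Luminescence from a UAS-regulated Photinus luciferase reporter in stably transfected Drosophila Schneider cells is measured; decreased signal marks ROR gamma inhibition. Fusion expression is induced by 700 uM copper sulfate for 20 hr.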
GLP-1R inv ag – GLP-1 receptor (human) inverse agonism. P43220. HEK293 GLP-1R CRE-luciferase, luminescence, 24 h; GLP-1R form is constitutively active. Potency, µM (series often up to 38.3 µM), for the others: top-dose activity change, negative = inhibition, actives largely listed as inhibitors. 410,000 tested, 1.6% active. AID 624417; note: % is set by controls: 0 for no effect and ±100 for the full control effect; nearly all actives have a fitted effect of over 55% in size
Target sequence (P43220 whole entry, looked up): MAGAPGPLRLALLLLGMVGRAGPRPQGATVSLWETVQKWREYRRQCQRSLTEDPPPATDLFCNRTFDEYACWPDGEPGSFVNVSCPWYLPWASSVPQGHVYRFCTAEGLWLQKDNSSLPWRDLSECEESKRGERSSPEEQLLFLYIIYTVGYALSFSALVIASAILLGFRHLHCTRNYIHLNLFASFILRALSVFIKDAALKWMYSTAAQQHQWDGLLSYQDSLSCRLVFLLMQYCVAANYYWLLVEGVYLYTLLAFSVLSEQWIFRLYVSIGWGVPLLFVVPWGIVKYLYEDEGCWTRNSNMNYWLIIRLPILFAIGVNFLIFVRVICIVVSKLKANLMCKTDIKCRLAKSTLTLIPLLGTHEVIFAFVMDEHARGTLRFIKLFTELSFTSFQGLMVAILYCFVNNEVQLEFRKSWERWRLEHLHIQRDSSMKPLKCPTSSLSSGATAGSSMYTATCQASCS
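Stable HEK293 clone (constitutively active GLP-1R + cAMP-response luciferase); 200 cells/uL plated, 12 h pre-culture, compound 24 hr, 37 deg C/5% CO2; detection reagent 12 min RT; luminescence.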
GLP1R ag – GLP-1 receptor (human) agonism; P43220; AID 624172; Potency, µM (highest dose often 45.6 µM), for inactives: at the highest dose activation, usual class: activators; 380,000 tested, 0.007% active; HEK293 GLP-1R CRE-luciferase, luminescence, 4-6 h; cells express a hypersensitive GLP-1R form; note: % of control where 0% means no effect
VP16 counter – Gal4-VP16 reporter inhibition counter-screen | Drosophila S2 Gal4-VP16 UAS-luciferase, luminescence, 20 h | Potency, µM (highest dose often 53.6 µM), for inactives: top-dose activity, negative = inhibition, actives largely listed as inhibitors | 310,000 tested, 3.5% active;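 note: Gal4-VP16 expression switched on by copper sulfate through the metallothionein promoter; % is set by controls: 0 for no effect and ±100 for the full control effect; nearly all actives have a fitted effect of over 50% in size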
GLP1R cytotox – cytotoxicity counter-screen for GLP-1 receptor inverse agonists. HEK293 cAMP-luciferase reporter cells, luminescence, 24 h. Potency, µM (highest dose often 38.3 µM), without a hit: at the top dose activity change, negative = inhibition, actives largely listed as inhibitors. 410,000 tested, 0.13% active;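 note: loss of luciferase light is scored as toxicity; % is set by controls: 0 for no effect and ±100 for the full control effect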
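Quantitative HTS format, 1536 wells, 200 cells/uL seeded. Compounds: 23 nL, 24 h, 37 °C. Detection: luciferase reagent, luminescence at 12 min RT; decreased signal taken as cytotoxic.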
The depositor's hits bear a star. Calls come from the whole dose curve; as a rule, active = well fitted curve in the direction sought with a large enough effect; inconclusive = small, poorly fitted or top-dose-only effect, or another doubt; inactive = no such curve, though single readings can be large; an effect the other way counts as inactive or inconclusive. Potency is the fitted concentration of half-maximal effect.

Screening COc1ccc(NC(=O)C2=C(C)C(=O)OC23CCN(C(C)C)CC3)cc1Cl returned GLP-1R inv ag 15.5% and GLP1R cytotox 4.8%.
`C[C@H](O)[C@@H]1CN2CCc3c([nH]c4ccc(-c5ccc6c(c5)OCO6)cc34)[C@@H]2C[C@@H]1N(C)C(=O)Nc1cc(Cl)cc(Cl)c1` gave GLP-1R inv ag 2.82µM*, GLP1R ag -4.4% and GLP1R cytotox inconclusive.
For COc1ccc(-c2csc(NC(C)c3nc4cc(Cl)c(Cl)cc4n3CCCO)n2)cc1 (stereo not drawn) the results were GLP-1R inv ag inconclusive, GLP1R ag 8.3% and GLP1R cytotox inconclusive.
CN(Cc1ccccc1)C(=S)NC(=O)c1cccs1 was read as RORgamma inh 0.316µM*, GLP-1R inv ag inconclusive, GLP1R ag -4.8%, VP16 counter 0.251µM* and GLP1R cytotox inconclusive.
For COCCCNC(=S)N1CCC(C(=O)c2ccc(Cl)cc2)CC1 the results were RORgamma inh 16.6%, GLP-1R inv ag 5.62µM*, GLP1R ag -0.4%, VP16 counter 4.6% and GLP1R cytotox -1.2%.
`CCOc1ccc(C(=O)NC(=S)N2CCN(c3ccc(C(F)(F)F)cc3[N+](=O)[O-])CC2)cc1` gave RORgamma inh 0.316µM*, GLP-1R inv ag 18.7%, GLP1R ag -3.8%, VP16 counter 0.251µM* and GLP1R cytotox -2.3%.
O=C1CS/C(=N/N=C/c2ccccc2OS(=O)(=O)c2ccccc2)N1 was read as RORgamma inh inconclusive, GLP-1R inv ag inconclusive, GLP1R ag -1.0%, VP16 counter 12.6µM* and GLP1R cytotox inconclusive.
Screening CC1CCN(c2csc3ccc(F)cc3c2=O)CC1 returned GLP-1R inv ag 11.1% and GLP1R cytotox 27.5%.
Screening CC(CC(=O)c1ccccc1)=NCCCN=C(C)CC(=O)c1ccccc1 returned GLP-1R inv ag inconclusive, GLP1R ag 20.7% and GLP1R cytotox -7.8%.
O=c1c2ccccc2nc2n1CCO2 was read as RORgamma inh 0.9%, GLP-1R inv ag 23.2%, GLP1R ag 3.7%, VP16 counter 1.3% and GLP1R cytotox 16.9%.
Screening COc1ccc(C(=O)/C=C/c2ccccc2)c(O)c1 returned RORgamma inh -42.8%, GLP-1R inv ag inconclusive, GLP1R ag 4.6%, VP16 counter -4.0% and GLP1R cytotox -13.8%.
CC1(C)C(c2ccco2)=[N+]([O-])C2(CCCCC2=O)N1O (stereo not drawn) was read as RORgamma inh -17.7%, GLP-1R inv ag 0.4%, GLP1R ag -9.4%, VP16 counter -0.6% and GLP1R cytotox -6.8%.
`CCc1cccc2c1Sc1ccccc1CC2N1CCNCC1` (stereo not drawn) gave GLP-1R inv ag 8.91µM*, GLP1R ag 4.1% and GLP1R cytotox inconclusive.
For Cc1onc(-c2ccccc2Cl)c1C(=O)NNC(=O)c1ccccc1F the results were RORgamma inh -2.9%, GLP-1R inv ag -10.6%, GLP1R ag 4.5%, VP16 counter -0.7% and GLP1R cytotox -4.9%.
C[C@H](NC(=O)c1nc[nH]c1C(=O)N[C@@H](Cc1ccccc1)C(=O)OC(C)(C)C)C(=O)OCc1ccccc1 was read as RORgamma inh 7.94µM*, GLP-1R inv ag inconclusive, GLP1R ag -5.3%, VP16 counter inconclusive and GLP1R cytotox 4.6%.
For NC(=S)NS(=O)(=O)c1ccc(N)cc1 the results were RORgamma inh 8.7%, GLP1R ag 1.9% and VP16 counter -0.7%.
Screening O=S(=O)(c1ccc(NC(=S)N/N=C/c2ccc(N3CCOCC3)cc2)cc1)N1CCOCC1 returned RORgamma inh inconclusive, GLP-1R inv ag 29.9%, GLP1R ag -1.1%, VP16 counter 6.31µM* and GLP1R cytotox -21.5%.
`COc1ccc(-n2nc(C(=O)N3CCCCC3)c3c4ccccc4n(C)c3c2=O)cc1Cl` gave GLP-1R inv ag 2.2% and GLP1R cytotox -3.8%.
Screening O=C1[C@@H]2Cc3c([nH]c4ccccc34)C(c3ccccc3)N2C(=O)CN1CCO (stereo partly drawn) returned RORgamma inh -2.6%, GLP-1R inv ag inconclusive, GLP1R ag -4.4%, VP16 counter 0.1% and GLP1R cytotox 2.3%.
CCc1ccc([C@@H]2C[C@H]3CN(Cc4ccccc4OC)C(=O)[C@]34CCCN24)cc1 was read as RORgamma inh 1.6%, GLP-1R inv ag 12.6µM*, GLP1R ag 7.7%, VP16 counter 1.2% and GLP1R cytotox -7.1%.
`Cc1ccsc1/C=N/n1c(C2CCCCC2)n[nH]c1=S` gave RORgamma inh 2.51µM*, GLP-1R inv ag inconclusive, GLP1R ag -3.4%, VP16 counter 3.16µM* and GLP1R cytotox 0.0%.
Screening Cc1ccc(NC(=O)Cc2ccc(-n3c(C)nc4cccnc43)cc2)cc1C returned GLP-1R inv ag -20.3% and GLP1R cytotox -2.8%.
Screening CC(C)N(Cc1ccccc1)C(=O)CCc1ccccc1 returned RORgamma inh 0.3%, GLP-1R inv ag inconclusive, GLP1R ag -1.6%, VP16 counter 9.7% and GLP1R cytotox 2.0%.
For CC(C)(C)NC(=O)C(c1ccc(O)cc1)N(C(=O)Cn1nnc(-c2ccc(F)cc2)n1)c1ccccc1F (stereo not drawn) the results were RORgamma inh 10.0%, GLP-1R inv ag 8.91µM*, GLP1R ag -5.3%, VP16 counter -1.7% and GLP1R cytotox -11.3%.
Cn1ncc2c(Nc3cccc(C#N)c3)ncnc21 was read as GLP-1R inv ag 13.4% and GLP1R cytotox -0.1%.
COc1ccc(N2CCN(C(=O)c3cccc(F)c3)CC2)c([N+](=O)[O-])c1 was read as RORgamma inh -6.9%, GLP-1R inv ag -19.0%, GLP1R ag 7.7%, VP16 counter -22.2% and GLP1R cytotox -6.7%.
COc1cccc(CN2CCN(Cc3cccc(Oc4ccccc4)c3)CC2)c1OC was read as RORgamma inh 6.9%, GLP-1R inv ag 6.31µM*, GLP1R ag -2.2%, VP16 counter -3.2% and GLP1R cytotox inconclusive.
`CCOc1ccc(C2c3[nH]c4ccccc4c3CCN2C(=O)CSc2ccccc2)cc1` (stereo not drawn) gave GLP-1R inv ag 5.01µM* and GLP1R cytotox 3.1%.
`Nc1nc(Nc2ccccc2)nc2ccccc12` gave RORgamma inh inconclusive, GLP-1R inv ag inconclusive, GLP1R ag -17.2%, VP16 counter inconclusive and GLP1R cytotox 14.8%.
`O=C(CCCN1C(=O)c2ccccc2C1=O)Nc1ccccc1` gave RORgamma inh 0.9%, GLP-1R inv ag 2.6%, GLP1R ag 14.1%, VP16 counter -1.3% and GLP1R cytotox 3.0%.
For Cc1nc2ccc(S(=O)(=O)N(CC(=O)Nc3cccc(F)c3)Cc3ccccc3)cc2s1 the results were GLP-1R inv ag inconclusive, GLP1R ag -1.0% and GLP1R cytotox -6.5%.

Compound activity as filed in PubChem.
